# Screen size: about 360,000 compounds; about 8,200 (2.3%) were called active. The sample holds actives, similar compounds and a random draw of the others, so the mix is not that of the screen. Unmarked numbers belong to inactive results. No stated cut-off is given here; in the data, active means inhibition above about 27%; inactive means the rest.
# Target: Fructose-bisphosphate aldolase (Mycobacterium tuberculosis (strain ATCC 25618 / H37Rv)) (UniProt P9WQA3)
# Experiment: M. tuberculosis aldolase activity blockers – biochemical, fluorescence, strain H37Rv, primary screen (AID 588726);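 further: 0% = vehicle and 100% = reference inhibitor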
# Conditions: purified M. tuberculosis FBA, fluorescence read-out, at 1 µM, active compounds read high
# Sequence of Fructose-bisphosphate aldolase (Mycobacterium tuberculosis (strain ATCC 25618 / H37Rv)) (P9WQA3 whole entry, looked up): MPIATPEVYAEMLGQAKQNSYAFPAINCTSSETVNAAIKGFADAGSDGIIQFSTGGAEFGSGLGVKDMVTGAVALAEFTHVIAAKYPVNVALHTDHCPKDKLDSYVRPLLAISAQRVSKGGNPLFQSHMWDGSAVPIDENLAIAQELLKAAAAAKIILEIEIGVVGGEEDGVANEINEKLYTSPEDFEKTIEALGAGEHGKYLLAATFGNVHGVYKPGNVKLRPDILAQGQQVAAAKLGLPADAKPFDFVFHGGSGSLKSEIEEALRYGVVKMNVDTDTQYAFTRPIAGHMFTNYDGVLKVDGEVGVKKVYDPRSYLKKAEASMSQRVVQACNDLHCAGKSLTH
row,Compound,inhibition
1,O=C(c1ccc(Cl)cc1)n1cnc2ccccc21,5.13%
2,CCc1cccc2c(=O)c(C(=O)NCCCOC)c[nH]c12,1.41%
3,CCOC(=O)C1CCCN(C(=O)c2ccc(CS(=O)(=O)c3ccc(Br)cc3)o2)C1 (stereo not given),1.86%
4,COC(=O)Cc1c(C)c2ccc(OCC(=O)NCc3ccc4c(c3)OCO4)cc2oc1=O,12%
5,C[C@@H]1CN([C@@H](C)CO)C(=O)CCCn2cc(nn2)CO[C@H]1CN(C)S(=O)(=O)c1ccc(-n2cccn2)cc1,-4.05%
6,CC(C)(C)CC(=O)Nc1nc(C(N)Cc2ccc(C(F)(F)F)cc2)cs1 (stereo not given),-1.2%
7,N#Cc1nc(-c2ccc(OCc3ccccc3)cc2)oc1NCCCN1CCOCC1,92.7% (active)
8,Cc1ccc(Cn2c(C)c3cnn(CC(=O)NCCN4CCOCC4)c(=O)c3c2C)cc1,-0.73%
9,O=C(Nc1ccc(F)cc1)c1cccnc1N1CCOCC1,1.16%
10,CCNc1nc(Oc2ccc(C(=O)OC)cc2)nc(N2CCOCC2)n1,0.39%
11,O=c1c2[nH]c3ccc(Cl)cc3c2ncn1Cc1ccccn1,-2.42%
12,COC(=O)c1cnn2c(C(F)(F)F)cc(-c3ccco3)nc12,14%
13,COc1ccccc1CNC(=O)COC(=O)CNS(=O)(=O)c1ccc(NC(C)=O)cc1,-1.17%
14,CCCCCn1c(SCCC(C)C)nc2c1c(=O)[nH]c(=O)n2C,-1.96%
15,O=C(COc1ccc2c3c(c(=O)oc2c1)CCC3)NC1CCCCC1,14.8%
16,Cc1ccn2c(c1)nc(=O)c1cc(S(=O)(=O)N3CCC(C)CC3)ccc12,29.3% (active)
17,Cc1cccc(-c2nc3ccc(C(=O)NCCN4CCN(C)CC4)cc3nc2-c2cccc(C)c2)c1,25.3%
18,CCOC(=O)CN(C(=O)COc1nc(C)cc(C)c1C#N)c1ccc(Cl)cc1,0.17%
19,CCOCCCNC(=O)C(NC(=O)CNC(=O)c1ccccc1)c1ccc(C)cc1 (stereo not given),-3.14%
20,Cc1cccc(NC(=O)c2ccc(S(=O)(=O)N(C)CC3CCCO3)cc2)c1C (stereo not given),-3.44%
21,O=[N+]([O-])c1cccc(C=NN=Cc2ccccc2O)c1,1.54%
22,CCCn1c(=O)c(C(=O)Nc2cc(C)ccn2)c(O)c2ccccc21,1.3%
23,CC1C(C)N(C(=O)CCl)c2ccccc2N1C(=O)CCl (stereo not given),-0.21%
24,O=c1oc2ccccc2cc1-c1cn(-c2ccccc2)c(=S)[nH]1,40.4% (active)

row,Compound,inhibition
1,O=C(CNC(=O)OCc1ccccc1)Oc1cc2oc(=O)cc(-c3ccccc3)c2cc1Cl,36.7% (active)
2,Cc1cccc(-c2cnc(C(O)c3cc(C)cc(C)c3)[nH]2)c1 (stereo not given),-2%
3,Cc1ccc(C2CC(c3cccc(Br)c3)n3nc(N)nc3N2)cc1 (stereo not given),5.98%
4,CC(C)(C)c1ccc(/C=C/C(=O)NCCCn2ccnc2)cc1,1.36%
5,CCN(CC)CCC(c1ccc2c(c1)OCO2)c1c(OC)cc(OC)c2c(-c3ccccc3)cc(=O)oc12 (stereo not given),4.6%
6,Fc1ccc(COc2cccc(-c3n[nH]c(=S)o3)c2)cc1,29.4% (active)
7,CCOC(=O)CSc1nnc(NC(=O)C2CC(=O)N(c3ccc(F)cc3)C2)s1 (stereo not given),-1.95%
8,COc1ccc(-c2nc3cc(C)ccn3c2NC2CCCCC2)cc1SC1CCCCC1,27.2% (active)
9,CCCn1c(=O)c(-c2ccccc2)c(O)c2ccccc21,35.6% (active)
10,CCCNC(=O)N1CCC(c2ccc3c(c2)OCO3)CC1,0.5%
11,C[C@@H]1CN([C@@H](C)CO)C(=O)CCCn2nncc2CO[C@@H]1CN(C)S(=O)(=O)c1ccc(-c2ccccc2)cc1,-2.99%
12,Cc1ccc2[nH]c(=O)c(COC(=O)c3ccccn3)cc2c1,1.82%
13,CCOc1ccc(N(CC(=O)Nc2ccccc2F)S(=O)(=O)c2c(C)[nH]c(=O)[nH]c2=O)cc1,0.28%
14,COc1ccc(-n2c(C)nn(CC3CC3)c2=O)cc1,-1.25%
15,Cc1ccc(C(CNC(=O)Nc2cccc(C)c2)N2CCN(C)CC2)cc1 (stereo not given),2.29%
16,CCCc1cc(=O)n2[nH]c(C)c(-c3ccc(Cl)cc3)c2n1,27.5% (active)
17,O=C(Oc1ccccc1)Oc1ccc2c(c1)oc(=O)c1ccccc12,8.31%
18,CCc1ccc(NC(=O)CCNS(=O)(=O)c2cccs2)cc1,-1.53%
19,COC(=O)[C@@H]1C[C@@]2(O)[C@@H](O)[C@@H](O)[C@@H](O)C[C@H]2N1Cc1ccc(C)s1,-1.21%
20,Cc1ccc2nc(-c3ccco3)c(Cc3cccc(Cl)c3)n2c1,30.3% (active)
21,CCc1c(C)nc2cc(C)[nH]n2c1=O,27.9% (active)
22,CCOc1ccc(-n2c(SCC(N)=O)nnc2-c2ccco2)cc1,0.41%
23,CC(=O)N1CCN(S(=O)(=O)c2ccc(C)c([N+](=O)[O-])c2)C1C(C)C (stereo not given),-1.36%
24,O=C(CN(C(=O)CNC(=O)c1cccs1)c1cccc(F)c1)NC1CCCCC1,-0.45%

row,Compound,inhibition
1,CCCCSc1nnc(-c2ccc(C)cc2)o1,3.13%
2,CCOC(=O)[C@H]1[C@H]2COc3cc(OC)ccc3[C@@H]2N2C(=O)CN(Cc3ccc(Cl)cc3)C(=O)[C@@]12C,-3.3%
3,CN(C(=O)c1cc2c(=O)n3ccccc3nc2s1)C1CCCCC1,94.8% (active)
4,CCc1ccc(OCC(=O)OC(C)C(=O)NC2CC2)cc1 (stereo not given),-0.68%
5,Clc1cccc(-c2nc3nc4ccccc4nc3n2Cc2ccco2)c1,17.8%
6,Brc1cnc(N2CCCC2)nc1N1CCCCC1,4.23%
7,CN(CCOc1ccccc1)C(=O)c1cc(-c2ccco2)nc2ccccc12,29.6% (active)
8,C[C@H](CO)N1C[C@H](C)[C@@H](CN(C)S(=O)(=O)c2ccc(F)cc2)OCc2cnnn2CCCC1=O,-1.18%
9,CC(C)n1c(NCc2c[nH]c3ccccc23)nc2ccccc21,1.92%
10,CN(CCc1ccccn1)C1CCCN(S(=O)(=O)c2ccccc2Cl)C1 (stereo not given),-1.97%
11,O=C(O)/C=C/c1cn(-c2ccccc2)nc1-c1cccs1,57.3% (active)
12,O=C1CCC(=O)N1CCOP1(=O)COc2ccccc2OC1,3.44%
13,CCCCN=C(N)/C(C(=O)OCC)=C(\O)c1ccc(OC)cc1,-0.66%
14,COc1ccc(-c2nc(CS(=O)CC(=O)NCc3ccccn3)c(C)o2)cc1 (stereo not given),4.79%
15,OC(CN=c1sc2ccccc2n1CC(O)COc1ccccc1)COc1ccccc1 (stereo not given),-7.04%
16,NC(=O)CC[C@@H]1NC(=O)[C@@H]2CCCN2C(=O)c2cc([N+](=O)[O-])cc(F)c2NCCC[C@@H](C(N)=O)NC1=O,-3.88%
17,Cc1sc2ncnc(SCC(=O)Nc3ccc(CN4CCCC4)cc3)c2c1C,-0.95%
18,COc1cc2c(-c3ccc4c(c3)OCO4)c(-c3ccsc3)oc(=O)c2cc1OC,2.51%
19,CCCNC(=O)NC(=O)COC(=O)CC(NC(N)=O)c1ccc(Cl)cc1 (stereo not given),-6.17%
20,O=C1C2N=NN(CC(=O)N3N=C(c4cccc5ccccc45)CC3c3ccccc3)C2C(=O)N1c1ccccc1 (stereo not given),11.2%
21,N#Cc1ccccc1NC(=O)c1cccc(COc2ccc(Cl)cc2Cl)c1,-1.7%
22,CCN(CC)CCCNC(=O)c1cc(-c2cccc(Cl)c2)on1,0%
23,COC(=O)c1onc(-c2c(OC)cc(OC)cc2OC)c1C(=O)OC,-3.51%
24,Cc1nc2ccc(NC(=O)C3CCCCC3)cc2s1,2.5%

row,Compound,inhibition
1,COc1ccccc1N1CCN(CC(=O)NCCc2ccc(S(N)(=O)=O)cc2)CC1,0.12%
2,CCCCn1c(O)c(N=NC(=O)Cn2c(C(F)(F)F)nc3ccccc32)c2ccccc21,3.68%
3,Cn1nc(C(F)(F)F)cc1-c1ccc(/C=C(\C#N)C(=O)c2cccc(C(F)(F)F)c2)s1,0.1%
4,Cn1c(=O)n(C)c(=O)n(CC(=O)N2CCCCC2)c1=O,-2.14%
5,O=C(CCS(=O)(=O)Cc1ccccc1F)NCCCN1CCCCC1,-1.06%
6,CCN(CC)S(=O)(=O)c1ccc(NC(=O)c2cccnc2Cl)c(NC(=O)c2cccnc2Cl)c1,-0.1%
7,Cc1ccc(S(=O)(=O)N2C[C@]3(O)C[C@@H]4C(=O)N(c5ccccc5)C(=O)[C@@H]4C[C@]3(OC(=O)NC3CC3)C2)cc1,0.49%
8,CC(=O)Nc1ccc(S(=O)(=O)Nc2cc(C)cn(Cc3ccc(C)cc3)c2=O)cc1,-0.45%
9,COc1cccc(NC(=O)C2(C)CCN2Cc2ccccc2Cl)c1 (stereo not given),3.88%
10,Cc1ccc2nc(-c3cccnc3)c(NC3CCCC3)n2c1,2.23%
11,CCOC(=O)CSc1nc(C)cc2c1C(=O)OC2,-3.48%
12,O=C(CSc1nnc(-c2ccco2)o1)NCC(=O)c1ccccc1,-1.17%
13,O=C1CC(Cc2ccc(Cl)cc2)C(=O)N1c1cc(Cl)ccn1 (stereo not given),-3.99%
14,CCN(CC(=O)NCCc1ccccc1)S(=O)(=O)c1ccc(C)cc1,-0.83%
15,COc1cccc(NC(=O)CC(c2ccc(OC(C)C)cc2)c2ccccc2OC)c1 (stereo not given),1.51%
16,CCN(CC)CCCNC(=O)c1cc2c(=O)[nH]c3ccc(C)cc3c2s1,99.9% (active)
17,COc1ccc2c(c1)NP(=S)(c1ccccc1)N2 (stereo not given),18.1%
18,Cc1cc(=O)oc2cc(OCC3CC(c4ccccc4Cl)=NO3)ccc12 (stereo not given),9.86%
19,Cc1ccc(NC(=O)CN(C)C(=O)COC(=O)c2nccnc2N)cc1,88.8% (active)
20,CCOc1ccc(OCC)c(NC(=O)C(NS(=O)(=O)c2ccc3c(c2)oc(=O)n3C)C(C)C)c1 (stereo not given),0.18%
21,CCN(C(=O)COC(=O)c1c(C)nn(-c2ccccc2)c1Cl)c1c(N)n(Cc2ccccc2)c(=O)[nH]c1=O,-2.12%
22,Cc1cc(C(=O)N2CCN(c3ccccn3)CC2)c(C)o1,9.35%
23,CC(C)(C)NC(=O)NC(=O)COC(=O)C1(C)CC1(Cl)Cl (stereo not given),0.89%

# From PubChem BioAssay AID588726 (The Scripps Research Institute Molecular Screening Center, 2011)
